From PubChem BioAssay (Tox21)
Where “and” joins values, the source holds several entries; their conditions need not be identical. Equal entries are not always repeated. Inconclusive results are not listed. The source holds several records for some structures; these can differ, active in one and inactive in another. Calls of active or inactive are those of the source. Unless noted, calls follow the shape of the dose curve; as a rule, active = well fitted curve in the direction sought with a large enough effect in the repeat runs; inconclusive = weak or mixed curves; inactive = no such curve, though single readings can be large; an effect the other way counts as inactive or inconclusive.

How the values were obtained:
[1] = qHTS assay to identify small molecule agonists of the estrogen receptor alpha (ER-alpha) signaling pathway in the presence of an antagonist - cell viability counter screen (AID 1259386); conditions: VM7Luc4E2 viability, CellTiter-Fluor fluorescence, 22 h; series mostly up to 92.4 µM;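 also: cells exposed to compounds for 22 h at 37 °C before the viability read; nearly all actives have a fitted effect of over 30% in size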; also: potency is read from the fitted curve at half-maximal effect
Method in brief: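 Cytotoxicity was measured in parallel with the ERE-luciferase agonist screen, in the same wells. The cells were VM7Luc4E2, which endogenously express ER-alpha, and treatment was with compounds plus 10.0nM ICI-182,780 for 22hr.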

[2] = molecular target: Progesterone receptor (Homo sapiens) (UniProt P06401); assay: qHTS assay to identify small molecule agonists of the progesterone receptor (PR) signaling pathway (AID 1346784; calls by dose curve; also: nearly all actives have a fitted effect of over 30% in size); conditions: PR-UAS-bla HEK293T, beta-lactamase FRET ratio, 16 h; series mostly up to 92.4 µM
Chain of Progesterone receptor (Homo sapiens) (P06401 whole entry, looked up): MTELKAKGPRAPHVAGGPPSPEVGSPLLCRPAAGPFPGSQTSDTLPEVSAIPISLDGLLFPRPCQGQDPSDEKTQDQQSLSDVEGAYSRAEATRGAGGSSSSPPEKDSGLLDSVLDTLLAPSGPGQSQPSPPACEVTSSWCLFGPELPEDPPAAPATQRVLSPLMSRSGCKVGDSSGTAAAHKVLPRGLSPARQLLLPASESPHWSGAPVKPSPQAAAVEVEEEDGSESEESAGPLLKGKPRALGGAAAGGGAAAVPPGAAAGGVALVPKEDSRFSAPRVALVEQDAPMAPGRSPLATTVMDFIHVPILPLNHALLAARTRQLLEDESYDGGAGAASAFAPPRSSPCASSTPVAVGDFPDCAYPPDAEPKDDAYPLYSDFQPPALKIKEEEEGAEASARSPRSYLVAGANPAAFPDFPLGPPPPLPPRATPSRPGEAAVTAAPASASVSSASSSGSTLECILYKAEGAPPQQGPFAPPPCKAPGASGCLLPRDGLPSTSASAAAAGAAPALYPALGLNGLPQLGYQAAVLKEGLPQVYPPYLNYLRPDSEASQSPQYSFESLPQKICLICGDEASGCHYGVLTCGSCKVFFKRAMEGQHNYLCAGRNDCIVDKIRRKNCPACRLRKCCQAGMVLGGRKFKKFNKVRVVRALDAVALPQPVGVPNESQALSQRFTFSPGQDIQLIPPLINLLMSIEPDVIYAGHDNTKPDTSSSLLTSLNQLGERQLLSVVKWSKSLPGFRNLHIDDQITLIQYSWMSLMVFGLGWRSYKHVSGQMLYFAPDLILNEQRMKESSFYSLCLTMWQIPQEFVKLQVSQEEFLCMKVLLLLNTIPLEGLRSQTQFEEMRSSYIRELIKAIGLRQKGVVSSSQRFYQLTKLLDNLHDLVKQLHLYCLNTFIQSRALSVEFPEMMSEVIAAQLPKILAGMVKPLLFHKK
Method in brief: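 Reporter assay, GripTite PR-UAS-bla HEK 293T cells: 16 hr exposure to DMSO-dissolved compounds at 37C, 5% CO2, in steroid-depleted (2% charcoal-stripped FBS) medium; beta-lactamase measured by FRET fluorescence.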

[3] = molecular target: Progesterone receptor (Homo sapiens) (UniProt P06401); assay: qHTS assay to identify small molecule antagonists of the progesterone receptor (PR) signaling pathway (AID 1346795; active = well fitted inhibition curve with a large enough effect in the signal ratio in the repeat runs, not every such curve was filed as active; the % refers to the signal ratio; also: potency is read from the fitted curve at half-maximal effect); conditions: PR-UAS-bla HEK293T, beta-lactamase FRET ratio, 16 h; series mostly up to 92.4 µM
Method in brief: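 Stimulus R5020 at 1 nM final; cells HEK293T PR-UAS-bla; medium with 2% charcoal-stripped FBS; compound exposure 16 hr at 37C, 5% CO2; detection by FRET beta-lactamase substrate, 2 hr, room temperature.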

[4] = qHTS assay to identify small molecule antagonists of the progesterone receptor (PR) signaling pathway - cell viability counter screen (AID 1346798); conditions: PR-UAS-bla HEK293T viability, CellTiter-Glo luminescence, 16 h; series mostly up to 92.4 µM; also: nearly all actives have a fitted effect of over 50% in size
Method in brief: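 In the same plates used for the beta-lactamase readout, cell viability of compound- and R5020-treated PR-UAS-bla HEK293T cells (16 hr, 37C) was assessed by CellTiter-Glo luminescence.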

[5] = qHTS assay to identify small molecule agonists of the progesterone receptor (PR) signaling pathway - cell viability counter screen (AID 1346799; calls by dose curve; also: nearly all actives have a fitted effect of over 45% in size); conditions: PR-UAS-bla HEK293T viability, CellTiter-Glo luminescence, 16 h; series mostly up to 92.4 µM
Method in brief: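 Multiplexed viability read: CellTiter-Glo luminescence, 30 min RT, following LiveBLAzer FRET measurement on PR-UAS-bla HEK293T cells exposed to compounds 16 hr.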

[6] = qHTS assay to identify small molecule antagonists of the TGF-beta/Smad signaling pathway - cell viability counter screen (AID 1346824); conditions: SBE-bla HEK293T viability, CellTiter-Glo luminescence; series mostly up to 76.8 µM; also: nearly all actives have a fitted effect of over 50% in size
Method in brief: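 Cytotoxicity counter-screen run in the same wells as the beta-lactamase Smad reporter read: CellTiter-Glo luminescence after 30 min at room temperature. HEK 293T SBE-bla cells had 5 hr compound exposure at 37 C with TGF-beta1 (0.25 ng/mL stock).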

[7] = qHTS assay to identify small molecule agonists of the TGF-beta/Smad signaling pathway - cell viability counter screen (AID 1346829); conditions: SBE-bla HEK293T viability, CellTiter-Glo luminescence, 5 h; series mostly up to 76.8 µM; also: top concentration of the series differs between compounds; nearly all actives have a fitted effect of over 45% in size
Method in brief: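 Compound-treated SBE-bla HEK 293T cells (5 hr, 37 C) were assessed for viability with CellTiter-Glo in parallel with the reporter read.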

[8] = qHTS assay to identify small molecule agonists of the TGF-beta/Smad signaling pathway (AID 1346859; active = well fitted activation curve with a large enough effect in the signal ratio in the repeat runs, not every such curve was filed as active; the % refers to the signal ratio); conditions: SBE-bla HEK293T, TGF-beta/Smad beta-lactamase reporter, 5 h; series mostly up to 76.8 µM
Method in brief: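 Screening used HEK 293T SBE-bla cells at 4,000/well. Test agents: 5 hr, 37 C. Detection: FRET substrate, 2 hr RT, then excitation 405 nm with emissions at 460 and 530 nm.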

[9] = molecular target: Thyrotropin-releasing hormone receptor (Homo sapiens) (UniProt P34981); assay: qHTS assay to identify small molecule antagonists of the thyrotropin-releasing hormone receptor (TRHR) signaling pathway (AID 1346877; active = well fitted inhibition curve with a large enough effect in the repeat runs, not every such curve was filed as active); conditions: TRHR-HEK293, TRH-induced calcium fluorescence, antagonist mode; series mostly up to 51.3 µM
Chain of Thyrotropin-releasing hormone receptor (Homo sapiens) (P34981 whole entry, looked up): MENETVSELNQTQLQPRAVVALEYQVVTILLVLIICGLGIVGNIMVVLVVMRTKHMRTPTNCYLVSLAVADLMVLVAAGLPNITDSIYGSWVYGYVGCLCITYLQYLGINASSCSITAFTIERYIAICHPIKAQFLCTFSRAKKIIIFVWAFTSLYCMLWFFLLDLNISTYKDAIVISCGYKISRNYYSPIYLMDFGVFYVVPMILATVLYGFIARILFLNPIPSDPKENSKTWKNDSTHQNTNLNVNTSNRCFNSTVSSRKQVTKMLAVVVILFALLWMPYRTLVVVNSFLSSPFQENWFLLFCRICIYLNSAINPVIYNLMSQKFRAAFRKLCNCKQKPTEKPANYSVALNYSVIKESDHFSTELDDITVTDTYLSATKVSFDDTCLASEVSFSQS
Method in brief: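 Antagonism is measured as suppression of the calcium response to 1 nM TRH in TRHR-HEK293 cells that have been dye-loaded for 2 h at 37 °C after overnight plating. Each compound is tested at 15 concentrations in triplicate.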

[10] = molecular target: Thyrotropin-releasing hormone receptor (Homo sapiens) (UniProt P34981); assay: qHTS assay to identify small molecule agonists of the thyrotropin-releasing hormone receptor (TRHR) signaling pathway (AID 1346891; calls by dose curve); conditions: TRHR-HEK293 calcium fluorescence, agonist mode; series mostly up to 57.6 µM
Method in brief: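 Readout was intracellular calcium fluorescence in TRHR-Hek293 cells. Cells were incubated 18 h, dye-loaded 2 h at 37 °C, and treated with compound in agonist mode.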
% is scaled to controls: 0 for no effect and ±100 for the full control effect.

CC(Oc1cccc(Cl)c1)C(=O)O (stereo not drawn)
inactive: Potency [1] | Potency [2] | Potency [3] | Potency [4] | Potency [5] | Potency [6] | Potency [7] | outcome [8] | Potency [9] | outcome [10]

CN[C@@H](C)[C@H](O)c1ccccc1
inactive: Potency [1] | Potency [2] | Potency [3] | Potency [4] | Potency [5] | Potency [6] | Potency [7] | outcome [8] | Potency [9] | outcome [10]

CCCC[P+](CC)(CCCC)CCCC (tested in a mixture with another compound)
inactive: Potency [1] | Potency [2] | Potency [3] | Potency [4] | Potency [5] | Potency [7] | outcome [8] | Potency [9] | outcome [10]

C[N+](C)(C)CCOC(=O)C(O)(c1ccccc1)c1ccccc1
inactive: Potency [1] | Potency [2] | Potency [3] | Potency [4] | Potency [5] | Potency [7] | outcome [8] | Potency [9] | outcome [10]

CC(Cl)C(=O)O (stereo not drawn)
inactive: Potency [1] | Potency [2] | Potency [3] | Potency [4] | Potency [5] | Potency [6] | Potency [7] | outcome [8] | Potency [9] | outcome [10]

COC1CC(=C(c2cccs2)c2cccs2)C[N+](C)(C)C1 (stereo not drawn)
inactive: Potency [1] | Potency [2] | Potency [3] | Potency [4] | Potency [5] | Potency [7] | outcome [8] | Potency [9] | outcome [10]

CCOP(=O)(SC(C)CC)N1CCSC1=O (stereo not drawn)
inactive: Potency [1] | Potency [2] | Potency [3] | Potency [4] | Potency [5] | Potency [7] | outcome [8] | Potency [9] | outcome [10]

C=CC(C)(CCC=C(C)C)OC(=O)c1ccccc1N (stereo not drawn)
inactive: Potency [1] | Potency [2] | Potency [3] | Potency [4] | Potency [5] | Potency [7] | outcome [8] | Potency [9] | outcome [10]

CCC1(C2=NCCN2)Cc2ccccc2O1 (stereo not drawn)
inactive: Potency [1] | Potency [2] | Potency [3] | Potency [4] | Potency [5] | Potency [6] | Potency [7] | outcome [8] | Potency [9] | outcome [10]

CCN(C(C)=O)c1cccc(-c2ccnc3c(C#N)cnn23)c1
inactive: Potency [1] | Potency [2] | Potency [3] | Potency [4] | Potency [5] | Potency [6] | Potency [7] | outcome [8] | Potency [9] | outcome [10]

CC(CC(C(N)=O)(c1ccccc1)c1ccccc1)N(C)C (stereo not drawn)
inactive: Potency [1] | Potency [2] | Potency [3] | Potency [4] | Potency [5] | Potency [7] | outcome [8] | Potency [9] | outcome [10]

Nc1ccc2c(c1)Cc1ccccc1-2
inactive: Potency [1] | Potency [2] | Potency [4] | Potency [5] | Potency [6] | Potency [7] | outcome [8] | Potency [9] | outcome [10]
active: Potency [3] 6.08 µM

CN1C[C@H](C(=O)N[C@]2(C)O[C@@]3(O)[C@@H]4CCCN4C(=O)[C@H](Cc4ccccc4)N3C2=O)C=C2c3cccc4[nH]cc(c34)C[C@H]21
active: Potency [1] 24.4 µM and 20.2 µM
48.8 µM (active) and inactive: Potency [3]
inactive: Potency [2] | Potency [4] | Potency [5] | Potency [7] | outcome [8] | Potency [9] | outcome [10]

O=C(Cc1ccccc1)c1ccccc1
inactive: Potency [1] | Potency [2] | Potency [3] | Potency [4] | Potency [5] | Potency [7] | outcome [8] | Potency [9] | outcome [10]

CCOC(C(=O)OCCN(C)C)(c1ccccc1)c1ccccc1
inactive: Potency [1] | Potency [2] | Potency [3] | Potency [4] | Potency [5] | Potency [6] | Potency [7] | outcome [8] | Potency [9] | outcome [10]

CC(C)(C)OOC(C)(C)CCC(C)(C)OOC(C)(C)C
inactive: Potency [1] | Potency [2] | Potency [3] | Potency [4] | Potency [5] | Potency [6] | Potency [7] | outcome [8] | Potency [9] | outcome [10]

CCCCOC(=O)CCC(=O)OCCCC
inactive: Potency [1] | Potency [2] | Potency [3] | Potency [4] | Potency [5] | Potency [6] | Potency [7] | outcome [8] | Potency [9] | outcome [10]

O=C(O)C(O)C(O)C(=O)O (stereo not drawn)
inactive: Potency [1] | Potency [2] | Potency [3] | Potency [4] | Potency [5] | Potency [7] | outcome [8] | Potency [9] | outcome [10]

C[N+]1(CCC(C(N)=O)(c2ccccc2)c2ccccc2)CCCCC1
inactive: Potency [1] | Potency [2] | Potency [3] | Potency [4] | Potency [5] | Potency [6] | Potency [7] | outcome [8] | Potency [9] | outcome [10]

C[C@H](N)[C@H](O)c1ccc(O)c(O)c1
inactive: Potency [1] | Potency [2] | Potency [3] | Potency [4] | Potency [5] | Potency [7] | outcome [8] | Potency [9] | outcome [10]

CC(Cc1ccccc1)NCc1ccccc1Cl (stereo not drawn)
inactive: Potency [1] | Potency [2] | Potency [3] | Potency [4] | Potency [5] | Potency [7] | outcome [8] | Potency [9] | outcome [10]

CCOC(=O)c1cncn1C(C)c1ccccc1 (stereo not drawn)
inactive: Potency [1] | Potency [2] | Potency [3] | Potency [4] | Potency [5] | Potency [7] | outcome [8]

C=CC(=O)OCC
inactive: Potency [1] | Potency [2] | Potency [3] | Potency [4] | Potency [5] | Potency [7] | outcome [8] | Potency [9] | outcome [10]

CCCCCCCCCCCCN=C(N)N
inactive: activity change, negative = cytotoxicity [1] -1.52% [at 3.27 µM] | activation [2] 2.06% [at 3.27 µM] | activity change, negative = inhibition [3] 1.76% [at 3.27 µM] | activity change, negative = cytotoxicity [4] 1.32% [at 3.27 µM] | activity change, negative = cytotoxicity [5] 0.561% [at 3.27 µM] | activity change, negative = cytotoxicity [7] -9.54% [at 2.72 µM] | activation [8] 1.13% [at 2.72 µM] | activity, negative = inhibition [9] 1.26% [at 1.81 µM] | activation [10] 0.32% [at 2.04 µM]

CCCC[N+](CCCC)(CCCC)CCCC
inactive: Potency [1] | Potency [2] | Potency [3] | Potency [4] | Potency [5] | Potency [7] | outcome [8] | Potency [9] | outcome [10]

CC1(C)[C@H](C(=O)O[C@H](C#N)c2cccc(Oc3ccccc3)c2)[C@@H]1C=C(Br)Br
active: Potency [3] 17.2 µM
inactive: Potency [1] | Potency [2] | Potency [4] | Potency [5] | Potency [6] | Potency [7] | outcome [8] | Potency [9] | outcome [10]
